Experimental data from PubChem BioAssay (NCI).
The panel holds about 83,000 compounds, 20% with a hit somewhere; the sample as a whole holds those more often.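 Single-dose data. Exposure time 48 hours. Values below 10 considered active.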 Calls of active or inactive are those of the source.

Columns and labels:
Experiment in all cases: NCI-60 one-dose screen, 48 h (100 = growth as untreated, 0 = no growth, -100 = all killed)
HCT-15 colon = details: 10 µM unless noted
HT29 colon = details: 10 µM unless noted
SNB-75 CNS = details: 10 µM unless noted
SNB-19 CNS = details: 10 µM unless noted
U251 CNS = details: 10 µM unless noted
PC-3 prostate = details: 10 µM unless noted
SK-MEL-5 melanoma = details: 10 µM unless noted
UACC-62 melanoma = details: 10 µM unless noted
SK-MEL-28 melanoma = details: 10 µM unless noted
SK-MEL-2 melanoma = details: 10 µM unless noted
EKVX NSCLC = details: 10 µM unless noted
SN12C renal = details: 10 µM unless noted
TK-10 renal = details: 10 µM unless noted
ACHN renal = details: 10 µM unless noted
CAKI-1 renal = details: 10 µM unless noted
A498 renal = details: 10 µM unless noted
CCRF-CEM leukemia = details: 10 µM unless noted
MOLT-4 leukemia = details: 10 µM unless noted
LOX IMVI melanoma = details: 10 µM
UO-31 renal = details: 10 µM unless noted

Measured: growth

Nc1c(O)c(S(=O)(=O)O)c(O)c2c1C(=O)c1ccccc1C2=O
inactive: HCT-15 colon 15.9% | HT29 colon 14% | SNB-75 CNS 24.7% | SNB-19 CNS 26.2% | U251 CNS 20.2% | PC-3 prostate 23.8% | UACC-62 melanoma 34.6% | SK-MEL-28 melanoma 42.5% | EKVX NSCLC 33.8% | SN12C renal 28.1% | TK-10 renal 21.7% | CAKI-1 renal 13.5% | CCRF-CEM leukemia 28%
active: SK-MEL-5 melanoma 5.72% | SK-MEL-2 melanoma 6.13% | ACHN renal 4.01% | A498 renal 5.41% | MOLT-4 leukemia 5.87%

O=C(O)CSCC(=O)Nc1cc(C(F)(F)F)ccc1Cl
inactive: HCT-15 colon 103% | HT29 colon 104% | SNB-75 CNS 125% | SNB-19 CNS 106% | U251 CNS 106% | PC-3 prostate 102% | SK-MEL-5 melanoma 102% | UACC-62 melanoma 99.6% | SK-MEL-28 melanoma 114% | SK-MEL-2 melanoma 111% | SN12C renal 102% | TK-10 renal 110% | ACHN renal 106% | CAKI-1 renal 89.4% | A498 renal 139% | CCRF-CEM leukemia 101% | MOLT-4 leukemia 109%

Nc1ccn(C2CC(N)C(CO)O2)c(=O)n1 (configuration not stated)
inactive: HCT-15 colon 71.4% | HT29 colon 81.3% | SNB-75 CNS 77.6% | SNB-19 CNS 68.2% | U251 CNS 80.9% | PC-3 prostate 74.8% | SK-MEL-5 melanoma 83.6% | LOX IMVI melanoma 75.4% | SK-MEL-28 melanoma 118% | SK-MEL-2 melanoma 122% | EKVX NSCLC 100% | SN12C renal 67.4% | UO-31 renal 72.6% | TK-10 renal 99.4% | ACHN renal 20.1% | CAKI-1 renal 42.3% | A498 renal 100% | MOLT-4 leukemia 31%

Cc1ccccc1NC(=O)Oc1ccc(Cl)cc1C(=O)c1ccccc1
inactive: HCT-15 colon 94.1% | HT29 colon 100% | SNB-75 CNS 77.7% | SNB-19 CNS 96% | U251 CNS 87.6% | PC-3 prostate 95.2% | SK-MEL-5 melanoma 97.3% | UACC-62 melanoma 85.4% | SK-MEL-28 melanoma 106% | SK-MEL-2 melanoma 92.6% | SN12C renal 88.2% | UO-31 renal 49.1% | TK-10 renal 113% | ACHN renal 88.1% | CAKI-1 renal 91.7% | A498 renal 107% | CCRF-CEM leukemia 96.5% | MOLT-4 leukemia 86.3%

CC(C)(C)CC1(C)NC(=O)NC1=O (configuration not stated)
active: CCRF-CEM leukemia -59.7%
inactive: HCT-15 colon 110% | HT29 colon 107% | SNB-75 CNS 83.8% | SNB-19 CNS 110% | U251 CNS 111% | PC-3 prostate 106% | SK-MEL-5 melanoma 108% | LOX IMVI melanoma 102% | SK-MEL-28 melanoma 116% | SK-MEL-2 melanoma 166% | EKVX NSCLC 108% | SN12C renal 110% | UO-31 renal 100% | TK-10 renal 125% | ACHN renal 109% | CAKI-1 renal 102% | A498 renal 120%

CC(=O)NC(O)C(Cl)Cl (configuration not stated)
inactive: HCT-15 colon 102% | HT29 colon 105% | SNB-75 CNS 103% | SNB-19 CNS 106% | U251 CNS 91.4% | PC-3 prostate 96.4% | SK-MEL-5 melanoma 102% | UACC-62 melanoma 106% | SK-MEL-28 melanoma 103% | SK-MEL-2 melanoma 100% | SN12C renal 110% | UO-31 renal 92.8% | TK-10 renal 97.3% | ACHN renal 105% | CAKI-1 renal 92.3% | CCRF-CEM leukemia 99.4% | MOLT-4 leukemia 104%

Cc1ccc(C2CCCCC2)cc1Br
inactive: HCT-15 colon 100% | HT29 colon 95.8% | SNB-75 CNS 98.4% | SNB-19 CNS 95.6% | U251 CNS 88.1% | PC-3 prostate 94% | SK-MEL-5 melanoma 102% | LOX IMVI melanoma 103% | SK-MEL-28 melanoma 101% | SK-MEL-2 melanoma 99% | EKVX NSCLC 98.9% | SN12C renal 101% | UO-31 renal 83.2% | TK-10 renal 98.7% | ACHN renal 101% | CAKI-1 renal 90.3% | A498 renal 88.6% | CCRF-CEM leukemia 103% | MOLT-4 leukemia 110%

O=C(O)c1cc(I)ccc1O
inactive: HCT-15 colon 101% | HT29 colon 104% | SNB-75 CNS 81.8% | SNB-19 CNS 93.1% | U251 CNS 100% | PC-3 prostate 104% | SK-MEL-5 melanoma 103% | LOX IMVI melanoma 92% | SK-MEL-28 melanoma 113% | SK-MEL-2 melanoma 107% | EKVX NSCLC 100% | SN12C renal 95.3% | UO-31 renal 90.7% | TK-10 renal 93.3% | ACHN renal 97.6% | CAKI-1 renal 103% | A498 renal 126% | CCRF-CEM leukemia 99.3% | MOLT-4 leukemia 108%

N=C(N)c1nn(C2OC(CO)C(O)C2O)c2nc[nH]c(=O)c12 (configuration not stated)
active: HCT-15 colon 0.318% | SNB-75 CNS 9.13% | SNB-19 CNS 5.88% | PC-3 prostate -3.91% | SK-MEL-5 melanoma -97% | LOX IMVI melanoma -27.8% | SK-MEL-28 melanoma -53.9% | SK-MEL-2 melanoma -23% | EKVX NSCLC -0.273% | SN12C renal 6.98% | TK-10 renal -9.5% | ACHN renal -5.7% | CAKI-1 renal 1.5% | CCRF-CEM leukemia -0.754%
inactive: HT29 colon 11.7% | U251 CNS 16% | UO-31 renal 13.1% | A498 renal 15.4%

O=[n+]1ccn([O-])c2ccccc21
inactive: HCT-15 colon 110% | HT29 colon 108% | SNB-75 CNS 92% | SNB-19 CNS 102% | U251 CNS 100% | PC-3 prostate 92.1% | SK-MEL-5 melanoma 93.2% | LOX IMVI melanoma 97.4% | SK-MEL-28 melanoma 108% | SK-MEL-2 melanoma 120% | EKVX NSCLC 104% | SN12C renal 97.4% | UO-31 renal 88.6% | TK-10 renal 98.3% | ACHN renal 104% | CAKI-1 renal 96.2% | A498 renal 81% | CCRF-CEM leukemia 17.7% | MOLT-4 leukemia 102%

C/C(=N\O)c1ccccn1
inactive: HCT-15 colon 102% | HT29 colon 97.3% | SNB-75 CNS 96.9% | SNB-19 CNS 95.2% | U251 CNS 88.8% | PC-3 prostate 94.3% | SK-MEL-5 melanoma 105% | LOX IMVI melanoma 99.1% | SK-MEL-28 melanoma 110% | SK-MEL-2 melanoma 94.9% | EKVX NSCLC 107% | SN12C renal 91.4% | UO-31 renal 88.1% | TK-10 renal 95.8% | ACHN renal 105% | CAKI-1 renal 95.3% | CCRF-CEM leukemia 96.5% | MOLT-4 leukemia 116%

CCCCCCCCNC(=O)C(C)C
inactive: HCT-15 colon 106% | HT29 colon 95.5% | SNB-75 CNS 91.2% | SNB-19 CNS 101% | U251 CNS 101% | PC-3 prostate 94.9% | SK-MEL-5 melanoma 103% | UACC-62 melanoma 96% | SK-MEL-28 melanoma 101% | EKVX NSCLC 99.9% | SN12C renal 95.8% | UO-31 renal 99.1% | TK-10 renal 98.5% | ACHN renal 108% | CAKI-1 renal 99.1% | A498 renal 81.5% | CCRF-CEM leukemia 102% | MOLT-4 leukemia 107%

CC(C)C(=O)OCCOc1ccc(C(C)(C)C)cc1
inactive: HCT-15 colon 100% | HT29 colon 93.1% | SNB-75 CNS 94.1% | SNB-19 CNS 98.8% | U251 CNS 88.4% | PC-3 prostate 91.6% | SK-MEL-5 melanoma 102% | LOX IMVI melanoma 95.8% | SK-MEL-28 melanoma 110% | SK-MEL-2 melanoma 92.3% | EKVX NSCLC 103% | SN12C renal 89.4% | UO-31 renal 89.6% | TK-10 renal 93.7% | ACHN renal 101% | CAKI-1 renal 100% | A498 renal 94.2% | CCRF-CEM leukemia 98.6% | MOLT-4 leukemia 114%

O=c1cc(C(F)(F)F)[nH]c(=S)[nH]1
inactive: HCT-15 colon 103% | HT29 colon 108% | SNB-75 CNS 102% | SNB-19 CNS 94.4% | U251 CNS 101% | PC-3 prostate 116% | SK-MEL-5 melanoma 98.7% | UACC-62 melanoma 99.5% | SK-MEL-28 melanoma 105% | SK-MEL-2 melanoma 111% | SN12C renal 95% | UO-31 renal 87.3% | TK-10 renal 97.7% | ACHN renal 108% | CAKI-1 renal 88% | A498 renal 139% | CCRF-CEM leukemia 119% | MOLT-4 leukemia 105%

COc1ccc(C)cc1NC(=O)SC(C)C
inactive: HCT-15 colon 102% [100 µM] | HT29 colon 104% [100 µM] | SNB-75 CNS 82.4% [100 µM] | SNB-19 CNS 99% [100 µM] | U251 CNS 104% [100 µM] | PC-3 prostate 96.7% [100 µM] | SK-MEL-5 melanoma 96.3% [100 µM] | UACC-62 melanoma 87.5% [100 µM] | SK-MEL-28 melanoma 102% [100 µM] | SK-MEL-2 melanoma 102% [100 µM] | SN12C renal 96.6% [100 µM] | UO-31 renal 82.9% [100 µM] | TK-10 renal 128% [100 µM] | ACHN renal 100% [100 µM] | CAKI-1 renal 95.5% [100 µM] | A498 renal 92.3% [100 µM] | CCRF-CEM leukemia 106% [100 µM] | MOLT-4 leukemia 106% [100 µM]

O=S(=O)(O)c1cccnc1
active: CCRF-CEM leukemia -41.7%
inactive: HCT-15 colon 114% | HT29 colon 117% | SNB-75 CNS 79.5% | SNB-19 CNS 96% | U251 CNS 113% | PC-3 prostate 102% | SK-MEL-5 melanoma 103% | LOX IMVI melanoma 108% | SK-MEL-28 melanoma 114% | SK-MEL-2 melanoma 136% | EKVX NSCLC 93.7% | SN12C renal 105% | UO-31 renal 109% | TK-10 renal 104% | ACHN renal 105% | CAKI-1 renal 95.2% | A498 renal 101% | MOLT-4 leukemia 79.6%

CC(O)C(F)(F)C(F)(F)C(F)(F)F (configuration not stated)
inactive: HCT-15 colon 88.2% | HT29 colon 99.9% | SNB-75 CNS 103% | SNB-19 CNS 112% | U251 CNS 103% | PC-3 prostate 110% | SK-MEL-5 melanoma 101% | UACC-62 melanoma 115% | SK-MEL-28 melanoma 108% | SK-MEL-2 melanoma 111% | SN12C renal 110% | UO-31 renal 95.3% | TK-10 renal 102% | ACHN renal 93.8% | CAKI-1 renal 99.2% | A498 renal 120% | CCRF-CEM leukemia 108% | MOLT-4 leukemia 96.4%

ClCC(Cl)C1CCC(Cl)C(Cl)C1 (configuration not stated)
inactive: HCT-15 colon 99% | HT29 colon 103% | SNB-75 CNS 89.6% | SNB-19 CNS 99.8% | U251 CNS 99.6% | PC-3 prostate 102% | SK-MEL-5 melanoma 105% | UACC-62 melanoma 103% | SK-MEL-28 melanoma 103% | SK-MEL-2 melanoma 110% | SN12C renal 104% | UO-31 renal 86.3% | TK-10 renal 100% | ACHN renal 99.3% | CAKI-1 renal 97.2% | A498 renal 85.5% | CCRF-CEM leukemia 97.5% | MOLT-4 leukemia 105%
